{
  "source": "PubChem BioAssay (NCI)",
  "note": "Compounds without any hit were thinned out: in the full panel of roughly 83,000, 20% have a hit.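 Plates (96-well) were seeded with cells, treated with compound at one concentration, and incubated for 48 hours before percent growth was determined.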 Calls of active or inactive are those of the source. The calls were made as follows: active = growth percent below 10; inactive = the rest.",
  "data": [
    {"test_system": "M14 melanoma", "assay": "NCI-60 one-dose screen, 48 h (100 = growth as untreated, 0 = no growth, -100 = all killed)", "settings": "10 µM unless noted", "values": [
      {"smiles": "O=C(NCCCCCCNC(=O)c1c2c(nc3ccccc13)-c1cccnc1SC2)c1c2c(nc3ccccc13)-c1cccnc1SC2", "growth": "30.8% (inactive)"},
      {"smiles": "COc1ccc(-c2ccc3c4c(cccc24)C(=O)N(N2C(=O)c4cccc5cccc(c45)C2=O)C3=O)cc1", "growth": "94.1% (inactive)"},
      {"smiles": "COc1ccc(-c2nc3cc(Cl)c(Cl)cc3n2CC(=O)N=Nc2c(O)[nH]c3ccc(Cl)cc23)cc1", "growth": "11.9% (inactive)"},
      {"smiles": "CCOC(=O)c1c(NCC(=O)Nc2ccc(Br)cc2)sc2c1CCCC2", "growth": "46.3% (inactive)"},
      {"smiles": "CN1C(=O)/C(=C/C=C/c2ccco2)SC1=S", "growth": "45% (inactive)"},
      {"smiles": "COc1ccc(-c2nnc(SCc3ccc(O)c4ncccc34)o2)cc1", "growth": "31.4% (inactive)"},
      {"smiles": "C#CCOc1ccc(/C=N/Nc2nc(-c3cc4cc(Br)cc(Br)c4oc3=O)cs2)cc1", "growth": "98.2% (inactive)"},
      {"smiles": "CS(=O)c1nccc(-c2c(-c3ccc(F)c(OCCc4ccc(F)cc4)c3)nc3sccn23)n1", "note": "(stereo not drawn)", "growth": "67.6% (inactive)"},
      {"smiles": "O=C1[C@@H]2Cc3c([nH]c4ccccc34)[C@H](c3c(Cl)cccc3Cl)N2C(=O)CN1C1CCN(Cc2c(F)cccc2F)CC1", "growth": "75.2% (inactive)"},
      {"smiles": "NNC(=O)c1sc2nc(-c3cnccn3)cc(-c3cccs3)c2c1N", "growth": "105% (inactive)"},
      {"smiles": "Cn1cc(-c2nnc(N)nc2-c2cn(C)c3ccc(F)cc23)c2cc(F)ccc21", "growth": "101% (inactive)"},
      {"smiles": "COc1ccccc1/C=C/C=N/NC1=NC2C(S1)N(C)C(=O)N2c1ccccc1", "note": "(stereo not drawn)", "growth": "-12.1% (active)"},
      {"smiles": "C[C@H]1[C@H](C)CC[C@]2(COC(=O)c3cccnc3)CC[C@]3(C)C(=CC[C@@H]4[C@@]5(C)CCCNC(C)(C)[C@@H]5CC[C@]43C)[C@H]12", "growth": "79.1% (inactive)"}
    ]}
  ]
}
